Molecules are shown by their SMILES. In all, about 220,000 compounds went through this assay and about 530 (0.24%) were called active. This is one part of a sample in which actives are shown more often than they occur. No stated cut-off is given here; in the data, active means inhibition above about 13%; inconclusive means no clear call, values can overlap the other calls; inactive means below that. Measured potencies and affinities stand elsewhere.

This assay deals with Bifunctional protein GlmU (Mycobacterium tuberculosis (strain ATCC 25618 / H37Rv)) (UniProt P9WMN3). Briefly: inhibition of mycobacterial GlmU enzyme – biochemical, glucosamine-1-phosphate acetyltransferase (AID 1376).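 Further: 0% = complete reaction with vehicle and 100% = reaction without substrate.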 Conditions: M. tuberculosis GlmU acetyltransferase enzyme assay; active compounds read high;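 tested at 30 µM in the primary screen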.
Sequence of Bifunctional protein GlmU (Mycobacterium tuberculosis (strain ATCC 25618 / H37Rv)) (P9WMN3 whole entry, looked up): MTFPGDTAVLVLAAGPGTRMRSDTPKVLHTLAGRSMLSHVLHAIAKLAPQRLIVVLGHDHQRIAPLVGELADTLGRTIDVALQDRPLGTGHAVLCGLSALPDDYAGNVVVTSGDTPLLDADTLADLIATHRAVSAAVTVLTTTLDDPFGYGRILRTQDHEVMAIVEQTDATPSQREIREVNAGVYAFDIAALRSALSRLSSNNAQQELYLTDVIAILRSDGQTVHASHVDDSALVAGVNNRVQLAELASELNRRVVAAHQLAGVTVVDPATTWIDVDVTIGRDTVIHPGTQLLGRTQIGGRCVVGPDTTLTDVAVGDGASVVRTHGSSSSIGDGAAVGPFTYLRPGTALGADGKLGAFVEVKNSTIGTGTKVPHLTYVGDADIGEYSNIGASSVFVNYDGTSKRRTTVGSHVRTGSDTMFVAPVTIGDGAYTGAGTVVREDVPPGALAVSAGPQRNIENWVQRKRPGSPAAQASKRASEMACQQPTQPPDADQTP
Take `Cc1noc(NS(=O)(=O)c2ccc(N/C=C\C(=O)c3cccs3)cc2)c1C`: the inhibition is 13.3% (active).
To `O=C(CCCN1C(=O)/C(=C/c2ccco2)SC1=S)Nc1cccc(C(=O)O)c1` belongs 8.84% (inactive).
Regarding `Cc1ccc(CN2C(=O)N/C(=C\c3cccn3-c3cccc(C(=O)O)c3)C2=O)cc1`, the inhibition is 7.01% (inactive).
In the case of `C/C(=N\NC(=O)c1cccc(Cl)c1)c1cccc(NC(=O)c2ccco2)c1`, the inhibition was 4.79% (inactive).
Under `COc1ccc(C(=O)Cn2c(=N)n(C)c3ccccc32)cc1` stands -4.4% (inactive); under `Cc1cc(C)n(-c2nc(C)nc(N)n2)n1`, -5.19% (inactive); under `Cc1cc(C(=O)O)c(CSCc2cc(C(=O)O)oc2C)o1`, 2.24% (inactive).
As for `CC1=CC(=O)C(C(C)C)=C/C1=N/OS(=O)(=O)c1ccccc1`, the inhibition is 1.82% (inactive).
As for `CCN(CC)c1ccc(/C=N/N=C(c2ccccc2)c2ccccc2)c(O)c1`, the inhibition was 6.73% (inactive).
Under `CCn1ncc(NC(=S)Nc2ccc3c(c2)OCO3)c1C(N)=O` stands -0.08% (inactive).
Turning to `Cc1ccc(OCC(=O)N2CCOCC2)c([N+](=O)[O-])n1`, the inhibition is -0.37% (inactive).
Under `Cc1ccc(NC(=O)Cn2nnc3ccccc32)cc1` stands -1.28% (inactive); under `O=C(NCC1(N2CCCCC2)CCCCC1)c1ccc(S(=O)(=O)N2CCCC2)cc1`, 7.41% (inactive).
Under `COc1cc(/C=C(\C#N)c2nc3ccccc3s2)cc([N+](=O)[O-])c1O` stands 6.33% (inactive); under `Cc1ccc(N2C(=O)NC(=O)/C(=C/c3ccc(-c4ccc(C(=O)O)c(Cl)c4)o3)C2=O)cc1`, 6.82% (inactive).
Under `O=C1OC(c2cccs2)=N/C1=C\c1ccc(-c2ccccc2Cl)o1` stands 7.66% (inactive); under `CC1CC(C)(C)NC(=S)N1CCCC(=O)NCc1ccccc1` (stereo not given), -0.79% (inactive).
Regarding `Cc1nn(C)cc1/C=C1\SC(=S)NC1=O`, the inhibition is 4.22% (inactive).
To `CCOC(=O)N1CCC(N(CCN(C)C)C(=S)Nc2ccccc2Cl)CC1` belongs 0.75% (inactive); to `CCOC(=O)c1c(C)[nH]c(C(=O)CSc2nc3ccccc3o2)c1C`, -3.5% (inactive); to `N#CC(C#N)=Cc1cccn1-c1ccc(C(=O)O)cc1`, 13.8% (active).
To `CN1C(=O)S/C(=C/c2cccn2-c2cccc(C(=O)O)c2)C1=O` belongs -3.46% (inactive); to `COCCCNC(=O)c1cc(C)nc2ccc(F)cc12`, 1.65% (inactive); to `C/C=C(/C)C(=O)Nc1cccc(C2=NOC3(C2)C[C@H](C(N)=O)N(C(=O)COc2ccc(Cl)cc2)C3)c1` (stereo not given in full), -3.89% (inactive).
Take `COc1cc(/C=C(\C#N)C(=O)NCC2CCCO2)ccc1OCC(=O)O` (stereo not given): the inhibition is -0.12% (inactive).
To `Cc1cc(N2CCN(C(=O)c3ccco3)CC2)n2nc(-c3cccc(F)c3)cc2n1` belongs -0.85% (inactive); to `O=C(/C=C/c1ccco1)c1ccc(NC(=O)C23CC4CC(CC(C4)C2)C3)cc1`, -0.76% (inactive).
`N#Cc1c2c(c(NCCCN3CCOCC3)n3c1nc1ccccc13)CCC2`: the inhibition was 13.8% (active).
To `Cc1c(Cl)cccc1-n1c(SCC(=O)N2CCC(C(=O)O)CC2)nnc1-c1ccncc1` belongs -2.06% (inactive); to `CCCC(c1nnnn1CCc1ccccc1)N1CCN(C(=O)c2ccco2)CC1` (stereo not given), 5.26% (inactive); to `Cc1ccc(C(=O)NCc2ccccn2)cc1Cl`, -4.77% (inactive).
To `CCC(=O)N1CCC2(CC1)Oc1ccc(Cl)cc1C(=O)C21CC(c2ccccc2)=NO1` (stereo not given) belongs 3.83% (inactive); to `O=[N+]([O-])c1ccc2[nH]nc(-c3ccccc3)c2c1`, 4.82% (inactive); to `C#CCNC(=O)C1CCN(c2cc(C)nc(-c3ccccc3)n2)CC1`, -1.53% (inactive).
With `Cc1ccc(OCC(=O)Nc2ccc(S(=O)(=O)N3CCCCC3)cc2)c([N+](=O)[O-])n1`, the inhibition was -4.33% (inactive).
Under `Cc1ccc(C(=O)/C=C/Nc2ccc(S(=O)(=O)Nc3onc(C)c3C)cc2)cc1` stands 14.2% (active); under `O=C(O)c1cc2sccc2s1`, 1.23% (inactive); under `CCCCC(=O)Nc1ncc(Br)s1`, 0.1% (inactive).
For the compound `CCCCCCCCCCCC1=C(O)C(=O)C=C(O)C1=O`, the inhibition is 1.77% (inactive).
With `O=c1/c(=C/c2ccccn2)sc2nc3ccccc3n12`, the inhibition was 3.31% (inactive).
To `COc1c(C)cc(S(=O)(=O)NC2CC(C)(C)NC(C)(C)C2)c(C)c1C` belongs -0.79% (inactive).
Turning to `Cc1cc(C)c(C#N)c(SC2CCCCC2=O)n1` (stereo not given), the inhibition is 0.86% (inactive).
Under `CC1CCc2c(sc3ncn(Cc4ccc(C(=O)O)cc4)c(=O)c23)C1` (stereo not given) stands -5.17% (inactive).
To `O=C(c1ccc2c(c1)OCCO2)N1CCN(Cc2ccccc2)CC1` belongs 0.55% (inactive); to `Cc1occc1-c1n[nH]c(=S)n1-c1ccccc1`, 12.8% (active); to `CCCCOc1ccc(NC2=NC3(CCCCC3)N=C(N)N2)cc1`, -13.7% (inactive).
Under `COc1cc(/C=N/n2c(-c3n[nH]c4c3CCC4)n[nH]c2=S)ccc1O` stands 1.56% (inactive); under `Cc1nn(CCCC(=O)Nc2sc3c(c2C#N)CCC3)c(C)c1[N+](=O)[O-]`, -0.77% (inactive).
Regarding `Cc1[nH]oc(=O)c1N=Nc1ccccc1`, the inhibition was 8.43% (inactive).
To `O=C(O)c1cccc(-n2cccc2/C=C2/NC(=O)N(Cc3ccccc3F)C2=O)c1` belongs 7.3% (inactive); to `Cc1cc(NCC2CCCO2)n2c(nc3ccccc32)c1C#N` (stereo not given), 12.8% (active); to `O=c1/c(=C\c2cccn2-c2ccccc2)sc2nc3ccccc3n12`, -1.22% (inactive).
Take `Cc1ccc(S(=O)(=O)c2c(C)cc(C)nc2Cl)c(C)c1`: the inhibition is 1.23% (inactive).
As for `O=C(COc1ccc(Cc2ccccc2)cc1)c1ccc(F)cc1`, the inhibition is -3.15% (inactive).
Under `CCOC(=O)Cc1csc(NC(=O)c2ccco2)n1` stands 4.22% (inactive).
To `COc1ccc(C(=O)Cc2ccc(F)cc2)c(OC)c1` belongs 8.08% (inactive); to `CCc1c(C)sc(NC(=O)c2ccco2)c1C(=O)N1CCCCC1`, 0.95% (inactive).
For `COc1cccc(C(=O)Nc2cc(C(F)(F)F)ccc2Cl)c1`, the inhibition is -5.67% (inactive).
To `S=c1[nH]nc(-c2cccnc2)n1/N=C/C=C/c1ccco1` belongs 7.53% (inactive); to `CC(C)(C)C1CCC(=NNC(=O)CC(=O)NCc2ccccc2)CC1` (stereo not given), 0.32% (inactive); to `Cn1cnc([N+](=O)[O-])c1S(=O)(=O)c1cccc(Cl)c1`, 14.8% (active).
To `O=C(NCCn1cc(SCC(=O)N2CCOCC2)c2ccccc21)c1c(F)cccc1F` belongs 7.41% (inactive).
To `CCn1cnc2c1c(=O)n(CC(=O)Nc1ccc3c(c1)OC(F)(F)O3)c(=O)n2Cc1ccccc1` belongs -4.42% (inactive); to `COc1cccc2c1NC(C(=O)O)C1CC=CC21` (stereo not given), 60.8% (active).
As to `Cn1ccnc1Sc1cc(NCCCO)c([N+](=O)[O-])c2nonc12`, the inhibition was 3.47% (inactive).
Under `COC(C/C=C\[C@H](O)COCc1ccccc1)OC` stands 6.23% (inactive); under `Cc1cc(/C=C2/C(=N)N3C(c4ccccc4)=CSC3=NC2=O)c(C)n1-c1ccccc1`, -4.29% (inactive).
To `CCOc1ccc(N2C(=O)CS/C2=C(\C(Cl)=C(Cl)Cl)[N+](=O)[O-])cc1` belongs 7.22% (inactive); to `O=C(O)CCCN1C(=O)/C(=C/C=C/c2ccco2)SC1=S`, 5.29% (inactive).
Under `O=C(/C=C/NNC(=O)c1cccc(Br)c1)c1cccc(Br)c1` stands 12.9% (active); under `CCN(CC)S(=O)(=O)c1ccc(N2CCOCC2)c(NC(=S)NC(=O)c2ccco2)c1`, 14.6% (active); under `S=c1[nH]nc(COc2ccc3ccccc3c2)o1`, 3.96% (inactive).
Consider `Cc1cc(O)c2c(c1)C(=O)c1cc(O)cc(O)c1C2=O`, for which the inhibition is -2.62% (inactive).
For the compound `Cc1cnc(C)c(N2CCC(C(=O)NCc3cccs3)CC2)n1`, the inhibition was 2.06% (inactive).
For `CCN(CC)c1ccc(C=C2C(=O)OC3(CCCCC3)OC2=O)cc1`, the inhibition was -3.43% (inactive).
With `CCOc1ccc(N2C(=O)c3cccnc3C2Nc2ccc(C)c(C)c2)cc1` (stereo not given), the inhibition is -5.6% (inactive).
In the case of `O=C(CCN1CCCC1)c1cccs1`, the inhibition is -0.97% (inactive).
To `CCC(=O)Nc1ccc(Oc2ccc3c(c2)C(=O)N(c2ccc(O)cc2)C3=O)cc1` belongs 2.87% (inactive).
To `CCC(=O)N/C(=N/c1nc(C)cc(C)n1)Nc1ccc(OC)cc1` belongs 7.87% (inactive).
Regarding `O=C1Cn2c(nc3ccccc32)N1c1cccc(C(F)(F)F)c1`, the inhibition is 0.84% (inactive).
As for `COc1cccc(NS(=O)(=O)c2ccc3c(c2)C2C=CCC2C(c2ccc(C(=O)O)cc2)N3)c1` (stereo not given), the inhibition was 13.1% (active).
Consider `Cc1ccc(-n2c(C)cc(C(=O)CSc3n[nH]c(N)n3)c2C)cc1`, for which the inhibition is -7.08% (inactive).
With `COc1cc(C(=O)Oc2ccc3c(c2)OCC3=O)cc(OC)c1OC`, the inhibition was 1.2% (inactive).
To `O=C(O)C(Cl)Cl` belongs 2.18% (inactive); to `COc1ccc(NC(=O)CN2C(=O)c3cccc4cccc2c34)c(OC)c1`, 0.85% (inactive).
For `Cc1ccccc1CN1C(=O)c2ccccc2Sc2ccc(C(=O)O)cc21`, the inhibition is -2.8% (inactive).
With `C/C(=N/NS(=O)(=O)c1ccc(C)cc1)[C@H]1C[C@@H]1c1ccccc1`, the inhibition was 1.42% (inactive).
Regarding `O=C(Cc1ccccc1[N+](=O)[O-])NCc1ccc2c(c1)OCO2`, the inhibition is 14% (active).
To `Cn1c(=O)c2c(nc(SCC(=O)NC34CC5CC(CC(C5)C3)C4)n2C)n(C)c1=O` belongs -0.07% (inactive); to `COc1ccc(C)cc1-n1nnnc1SCC(=O)Nc1cc(C)on1`, 4.65% (inactive); to `COc1cc(/C=C2\SC(=Nc3ccc(O)cc3)NC2=O)cc(OC)c1O`, 69.2% (active).
To `CC(=O)N1CCC(=NNC(=O)CSc2cc(C)c(Br)cc2C)CC1` belongs -1.13% (inactive); to `COCCNC(=O)COC(=O)c1[nH]c(C)c(C(C)=O)c1C`, -0.47% (inactive).
Under `O=C1NC(=S)S/C1=C\c1ccc(SCc2ccccc2)o1` stands 68.3% (active).
Take `CCC1=NN2C(=N)/C(=C\c3ccc(SCc4ccco4)o3)C(=O)N=C2S1`: the inhibition is 4.74% (inactive).
To `O=c1cc2c(=O)oc3cc(O)c(O)oc3c2c(O)c1O` belongs 16.8% (active); to `Cc1ccccc1-n1c(-c2ccoc2C)n[nH]c1=S`, 5.31% (inactive).
To `O=C(CCSc1ccccc1)Nc1nnc(-c2ccccc2)o1` belongs -1.24% (inactive); to `O=c1[nH]c(=O)n(-c2cccc3ccccc23)c(O)c1/C=N/N1CCCCC1c1cccnc1` (stereo not given), -5.46% (inactive); to `Clc1ccc(-c2nnc(CSc3nnc(-c4cccs4)n3Cc3ccccc3)o2)cc1`, -1.83% (inactive).

For orientation: inhibition means the change of the read-out against control, counted positive when it falls.

Source of the values: PubChem BioAssay AID1376 (SRMLSC, 2008).
